Screening data: PubChem, several laboratories
CRFR2-BP ag = agonists of human CRF-binding protein/CRF-R2 receptor complex; HEK293 CRF-R2/CRF-BP, calcium dye fluorescence (FLIPR); percent of saturating CRF peptide response; activation, % at 13.2 µM; 0.46% of 350,000 active; AID 588473;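 active = activation of at least 50%, plus an integration ratio under a set limit after plate pattern correction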
MEKK2wt PB1 HTS = raises or lowers MEK5 binding to wildtype human MEKK2 PB1 domain; bead flow cytometry, Alexa488-MEK5 binding to MEKK2 WT; actives lie on both sides; binding response (% of control), % at 10 µM; 1.1% of 290,000 active; AID 1531; in the data active = binding response below about 67% or above about 130%
MEKK3 PB1 HTS = MEKK3-MEK5 PB1 interaction, increase or decrease. bead-based flow cytometry, Alexa488-MEK5 binding to MEKK3; actives lie on both sides; 0 = blocked by unlabeled MEK5, 100 = vehicle. Q99759. AID 1529. binding response (% of control), % at 10 µM. 1.4% of 290,000 active;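 active = binding response more than 3 SD above or below the average of its plate-row segment, actives on both sides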;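 also: Alexa488 bead fluorescence after subtracting the streptavidin-only scavenger bead signal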
ABCB6 inh 2 = inhibitors of human ABC transporter ABCB6; Q9NP58; K562-ABCB6 porphyrin accumulation, flow cytometry, 1 h; active compounds read low; fluorescence ratio to DMSO, % at 10 µM; 0.19% of 360,000 active; AID 602162;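 active = fluorescence ratio to DMSO below 75%, the collection mean minus 3 SD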;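 also: signal is porphyrin accumulated inside mitochondria; lower ratio means ABCB6 inhibition with less porphyrin fluorescence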
Target sequence (Q9NP58 whole entry, looked up): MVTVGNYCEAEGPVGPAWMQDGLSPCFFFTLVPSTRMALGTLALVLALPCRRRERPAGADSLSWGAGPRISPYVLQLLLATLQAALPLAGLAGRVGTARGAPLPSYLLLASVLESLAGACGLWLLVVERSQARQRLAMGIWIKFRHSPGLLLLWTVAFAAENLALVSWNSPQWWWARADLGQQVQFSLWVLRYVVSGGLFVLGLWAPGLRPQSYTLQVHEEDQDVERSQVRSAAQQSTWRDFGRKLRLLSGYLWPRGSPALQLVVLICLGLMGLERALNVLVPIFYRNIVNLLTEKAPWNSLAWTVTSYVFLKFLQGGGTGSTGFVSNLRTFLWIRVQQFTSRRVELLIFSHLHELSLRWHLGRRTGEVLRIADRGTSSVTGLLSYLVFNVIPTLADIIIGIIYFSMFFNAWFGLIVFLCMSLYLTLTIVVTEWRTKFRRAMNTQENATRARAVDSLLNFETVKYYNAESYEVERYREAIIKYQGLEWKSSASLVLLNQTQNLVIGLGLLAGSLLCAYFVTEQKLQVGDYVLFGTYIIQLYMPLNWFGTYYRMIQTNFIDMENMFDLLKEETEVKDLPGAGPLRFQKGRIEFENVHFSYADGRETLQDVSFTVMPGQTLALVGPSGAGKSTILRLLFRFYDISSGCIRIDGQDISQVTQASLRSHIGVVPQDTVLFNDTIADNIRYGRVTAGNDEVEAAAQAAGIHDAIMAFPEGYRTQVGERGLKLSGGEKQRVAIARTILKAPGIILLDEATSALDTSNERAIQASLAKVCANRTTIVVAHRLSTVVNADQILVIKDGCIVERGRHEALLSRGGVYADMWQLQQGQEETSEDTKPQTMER
CRFBP-R2 block = blocks CRF-induced signaling of the CRF-BP/CRF-R2 complex | inhibition, % at 11.8 µM | 0.59% of 350,000 active | HEK293 CRF-R2/CRF-BP, CRF-induced calcium fluorescence;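 active = inhibition of the ligand-induced calcium signal above about 50% at the single tested concentration, limit read from the data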
MEKK2mut PB1 HTS = signal of MEK5 binding to mutant human MEKK2 PB1 domain; bead flow cytometry, Alexa488-MEK5 binding to MEKK2 mutant; percent response, % at 10 µM; 0.35% of 290,000 active; AID 1530; in the data active = percent response above about 24%, passing the limit was not always enough
MEKK2wt confirm = raises or lowers MEK5 binding to wildtype human MEKK2, retest. shares compounds with MEKK3 PB1 HTS. 2.4% of 5,900 active. bead flow cytometry, Alexa488-MEK5 binding to MEKK2 WT; actives lie on both sides. AID 1892. binding response (% of control), % at 10 µM; in the data active = binding response below about 16% or above about 210%; inactive = in between
MEKK2mut-MEK5 = signal of MEK5 binding to mutant human MEKK2, retest; shares compounds with MEKK3 PB1 HTS; bead flow cytometry, Alexa488-MEK5 binding to MEKK2 mutant; percent response, % at 10 µM; 2% of 5,900 active; AID 1893; in the data active = percent response mostly above about 71%, no sharp cut-off; inactive = mostly below about 38%;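 also: higher means compound restores mutant binding toward wildtype level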
MEKK3 confirm = confirmation of inhibitors of MEK5 binding to human MEKK3. AID 1894. shares compounds with MEKK3 PB1 HTS. binding response (% of control), % at 10 µM. 1.8% of 5,900 active. bead flow cytometry, Alexa488-MEK5 binding to MEKK3; active compounds read low;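 active = binding response below 72% of control, or above a set upper limit, though filed actives all read lower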;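 also: lower values mean stronger disruption of MEK5 binding to MEKK3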
Of the large screens only hits and unclear results are named; the others gave an inactive call (follow-up assays come after a bar, where shown); [ ] = remark or other dose. A selection: hits, their analogues and other compounds. The true share with any hit is near 2.9%.

CCn1c(O)c(N=NC(=O)CNc2cccc(C)c2)c2ccccc21	MEKK3 PB1 HTS 148 | MEKK2wt confirm inactive | MEKK2mut-MEK5 inactive | MEKK3 confirm inactive
FCCCOc1ccc(-c2nccc(-c3ccc(Cl)cc3)n2)cc1	MEKK3 PB1 HTS 77.0[inhibitor] | MEKK2wt confirm inactive | MEKK2mut-MEK5 inactive | MEKK3 confirm inactive
CC1(C)CC(n2c(NCCO)nc3c(c2=O)C2(CCCC2)Cc2ccccc2-3)CCO1 (stereo not given)	none
Cc1ccc2nc(NC(=O)CCNS(=O)(=O)c3cccs3)sc2c1	none
O=C(N/N=C/c1ccccc1F)NC1CCCCC1	MEKK3 PB1 HTS 140 | MEKK2wt confirm inactive | MEKK2mut-MEK5 inactive | MEKK3 confirm 68
O=C(O)c1cccc2cc(-c3ccccc3)oc(=O)c12	none
CC1=N/C(=C\c2ccc([N+](=O)[O-])cc2)C(=O)N1c1cc(Cl)ccc1C	MEKK2wt PB1 HTS 52[inhibitor] | MEKK2wt confirm inactive | MEKK2mut-MEK5 inactive | MEKK3 confirm inactive
Cn1c(=O)cc(OCCCC(=O)NCc2cccnc2)c2ccccc21	MEKK3 PB1 HTS 48[inhibitor] | MEKK2wt confirm inactive | MEKK2mut-MEK5 inactive | MEKK3 confirm inactive
COc1ccccc1COC(=O)c1ccc(S(=O)(=O)N2CCOCC2)cc1	none (no result: MEKK2wt PB1 HTS, MEKK3 PB1 HTS, MEKK2mut PB1 HTS)
Cn1c(=O)n(C)c2cc(S(=O)(=O)NCCOCCO)ccc21	MEKK2wt PB1 HTS -1.0[inhibitor], MEKK3 PB1 HTS 2.0[inhibitor] | MEKK2wt confirm inactive | MEKK2mut-MEK5 inactive | MEKK3 confirm inactive
Cc1ccc2nsnc2c1NC(=O)c1cccc([N+](=O)[O-])c1	MEKK3 PB1 HTS 134 (no result: CRFR2-BP ag, ABCB6 inh 2, CRFBP-R2 block) | MEKK2wt confirm inactive | MEKK2mut-MEK5 inactive | MEKK3 confirm inactive
O=C(Nc1ccc(Br)c(C(F)(F)F)c1)c1ccccc1	none
Cc1ccc(S(=O)(=O)N(CCO)Cc2cc3ccc(C)c(C)c3[nH]c2=O)cc1	none
CCOc1ccccc1NC(=O)C(OC(=O)c1cnccn1)c1ccccc1 (stereo not given)	none (no result: MEKK2wt PB1 HTS, MEKK3 PB1 HTS, MEKK2mut PB1 HTS)
CCOC(=O)C1=C(C)Nc2ccccc2N/C1=N\S(=O)(=O)c1ccccc1	none (no result: MEKK2wt PB1 HTS, MEKK3 PB1 HTS, MEKK2mut PB1 HTS)
O=c1c2ccccc2nc(/C=C/c2c[nH]c3ccccc23)n1-c1ccc([N+](=O)[O-])cc1	MEKK3 PB1 HTS 75[inhibitor] | MEKK2wt confirm inactive | MEKK2mut-MEK5 inactive | MEKK3 confirm inactive
CCN1CCN(Cc2ccc(NC(=O)c3cc(NC(=O)c4cncc(-c5ccc(C#N)cc5)c4)cc(OC)c3)cc2C(F)(F)F)CC1	MEKK2wt PB1 HTS 189, MEKK2mut PB1 HTS 131 | MEKK2wt confirm inactive | MEKK2mut-MEK5 inactive | MEKK3 confirm 38
Cc1ccc(NC(=S)NN(C)c2cc(C)nc(C)n2)cc1	MEKK3 PB1 HTS 129 | MEKK2wt confirm inactive | MEKK2mut-MEK5 inactive | MEKK3 confirm inactive
CCCCn1c(-c2ccc(C(C)(C)C)cc2)nc2cc3[nH]c(=O)c(C(C)C)nc3cc21	MEKK2wt PB1 HTS 69[inhibitor] | MEKK2wt confirm inactive | MEKK2mut-MEK5 inactive | MEKK3 confirm inactive
COc1ccc(OC)c(C2C=C(c3ccc(C)c(C)c3)Nc3nnnn32)c1 (stereo not given)	MEKK2wt PB1 HTS 0.0[inhibitor], MEKK3 PB1 HTS 1.0[inhibitor] | MEKK2wt confirm inactive | MEKK2mut-MEK5 inactive | MEKK3 confirm inactive
Cc1c(CCCl)c(Cl)n2c(nc3ccccc32)c1C#N	none (no result: MEKK2wt PB1 HTS, MEKK3 PB1 HTS, MEKK2mut PB1 HTS)
CCCCCc1cc(=O)oc2c(C(CCN3CCCC3)c3ccc(N(C)C)cc3)c(OC)cc(OC)c12 (stereo not given)	MEKK2wt PB1 HTS 151, MEKK2mut PB1 HTS 42 | MEKK2wt confirm inactive | MEKK2mut-MEK5 83 | MEKK3 confirm inactive
Cc1ccc2nc(NC(=O)c3ccc(NS(=O)(=O)c4cccs4)cc3)sc2c1	MEKK3 PB1 HTS 136 | MEKK2wt confirm inactive | MEKK2mut-MEK5 inactive | MEKK3 confirm inactive
CCOC(=O)C1=C(CC)OC(N)=C(C#N)C1c1cccs1 (stereo not given)	MEKK3 PB1 HTS 74[inhibitor] | MEKK2wt confirm inactive | MEKK2mut-MEK5 inactive | MEKK3 confirm inactive
O=S(=O)(NCc1cccs1)c1ccccc1Cl	none (no result: MEKK2wt PB1 HTS, MEKK3 PB1 HTS, MEKK2mut PB1 HTS)
COc1ccc(S(=O)(=O)c2c(O)c3ccc(C(=O)Nc4ccc(F)cc4F)cc3[nH]c2=O)cc1	none
CC(O)(Cc1ccccn1)Cc1ccccn1	none (no result: MEKK2wt PB1 HTS, MEKK3 PB1 HTS, MEKK2mut PB1 HTS)
COc1ccc(NC(=S)N/N=C2\CC(C)(C)Oc3ccc(OC)cc32)cc1	MEKK3 PB1 HTS 130 | MEKK2wt confirm inactive | MEKK2mut-MEK5 inactive | MEKK3 confirm inactive
O=C(COc1ccc([N+](=O)[O-])cc1)Nc1ccccc1C(=O)NC1CC1	none (no result: MEKK2wt PB1 HTS, MEKK3 PB1 HTS, MEKK2mut PB1 HTS)
COc1ccccc1CCNC(=O)CSc1nnc2ccc(-c3ccncc3)nn12	MEKK3 PB1 HTS 133 | MEKK2wt confirm inactive | MEKK2mut-MEK5 inactive | MEKK3 confirm inactive
CCOc1ccc(Nc2nc(Cl)nc(NCCO)n2)cc1	MEKK3 PB1 HTS 131 | MEKK2wt confirm inactive | MEKK2mut-MEK5 inactive | MEKK3 confirm inactive
COC(=O)c1ccccc1NC(=O)CCCOc1cc(=O)n(C)c2ccccc12	none (no result: CRFR2-BP ag, MEKK2wt PB1 HTS, MEKK3 PB1 HTS, CRFBP-R2 block, MEKK2mut PB1 HTS)
CC1(C(=O)NS(=O)(=O)c2ccc(F)cc2F)CCN1C(=O)Cc1cc(F)ccc1F (stereo not given)	none (no result: CRFR2-BP ag, MEKK2wt PB1 HTS, MEKK3 PB1 HTS, CRFBP-R2 block, MEKK2mut PB1 HTS)
COc1ccc(OC)c(-c2cc(C(F)(F)F)c3c(n2)sc2c(O)cc(=O)[nH]c23)c1	MEKK3 PB1 HTS 69[inhibitor] | MEKK2wt confirm inactive | MEKK2mut-MEK5 inactive | MEKK3 confirm inactive
Cc1cc(NC(=O)CSc2nc(-c3cccs3)cc(C(F)(F)F)n2)no1	MEKK2wt PB1 HTS -7.0[inhibitor] | MEKK2wt confirm inactive | MEKK2mut-MEK5 inactive | MEKK3 confirm inactive
CC(C)Cn1c(O)c(/C=C2\C=NN=C2c2ccccc2)sc1=S	MEKK3 PB1 HTS 133.0 | MEKK2wt confirm inactive | MEKK2mut-MEK5 inactive | MEKK3 confirm inactive
CCOC(=O)NC(NCc1ccccc1)(C(F)(F)F)C(F)(F)F	MEKK3 PB1 HTS 137 | MEKK2wt confirm inactive | MEKK2mut-MEK5 inactive | MEKK3 confirm inactive
O=C(Cn1cnc2c(nnn2Cc2ccc(Cl)cc2)c1=O)N1CCCc2ccccc21	MEKK3 PB1 HTS 69[inhibitor] | MEKK2wt confirm inactive | MEKK2mut-MEK5 inactive | MEKK3 confirm inactive
CSCC[C@H](N)C(=O)N1CCC(C(=O)N[C@H](C)C(=O)Nc2ccc(C(C)C)cc2)CC1	none
Cc1ccc(-n2cc(CNCC3CC(=O)N(C4CC4)C3)c(-c3cccc(C)c3)n2)cc1 (stereo not given)	MEKK2wt PB1 HTS 143 | MEKK2wt confirm inactive | MEKK2mut-MEK5 inactive | MEKK3 confirm inactive
